Measurements: PubChem BioAssay (NCATS)
Several values for one entry are separate records, joined by “and”; a condition that tells them apart may be missing. Equal values may be shown once. Results filed as inconclusive are left out. Some compounds were tested as several samples or in several runs, with calls that do not always agree. Activity calls are given as the source filed them. Unless noted, calls come from the whole dose curve; as a rule, active = well fitted curve in the direction sought with a large enough effect in the repeat runs; inconclusive = weak or mixed curves; inactive = no such curve, though single readings can be large; an effect the other way counts as inactive or inconclusive.

Key:
[1] = molecular target: Cytochrome P450 2D6 (Homo sapiens) (UniProt P10635); experiment: Cytochrome P450 family 2 subfamily D member 6 (CYP2D6) small molecule antagonists: luciferase biochemical (cell-free) qHTS assay (AID 1645840); note: nearly all actives have a fitted effect of over 55% in size; note: potency is the fitted concentration of half-maximal effect
Outline: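 P450-Glo luminescent screen: recombinant CYP2D6 enzyme–proluciferin substrate mix preincubated with compound 10 min at room temperature, then NADPH regeneration added for 1 h at room temperature. Detection reagent added for 20 min; luciferin light read as relative luminescence units.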

[2] = molecular target: Cytochrome P450 2C9 (Homo sapiens) (UniProt P11712); experiment: Cytochrome P450 family 2 subfamily C member 9 (CYP2C9) small molecule antagonists: luciferase biochemical (cell-free) qHTS assay (AID 1645842); note: nearly all actives have a fitted effect of over 55% in size; note: potency is the fitted concentration of half-maximal effect
Outline: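 Luminescence, after 20 min with luciferin detection reagent, reflected CYP2C9 turnover during a 1 h NADPH-driven reaction at 37C. Enzyme-substrate mix contained 0.4% bovine serum albumin and was preincubated with compound 10 min at room temperature.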

[3] = A High-Content qHTS Against Drug Library for the Identification of Small Molecules that Inhibit DYT1 Early Onset Primary Dystonia-Associated Cell Pathology (AID 1645839; calls by dose curve; note: series mostly up to about 46 µM)
Outline: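 Readout: %pathology, the punctate EGFP-TorsinA distribution from imaging, as the primary channel and cell count as the toxicity counterscreen. HEK293 Flp-In cells expressing delE TorsinA were induced with tetracycline and treated with compound for 48 h.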

[4] = Primary qHTS for inhibitors of nuclear receptor binding SET domain protein 2 (NSD2) in an isogenic RCH-ACV NSD2 p.E1099K mutant (9B) (AID 1645876; active = well fitted curve in the direction sought with a large enough effect; an effect the other way counts as inactive or inconclusive; note: nearly all actives have a fitted effect of over 70% in size; note: potency is the fitted concentration of half-maximal effect)
[5] = Primary qHTS for inhibitors of nuclear receptor binding SET domain protein 2 (NSD2) in an RCH-ACV wild type WT cells (2C) (AID 1645877; active = well fitted curve in the direction sought with a large enough effect; an effect the other way counts as inactive or inconclusive; note: nearly all actives have a fitted effect of over 70% in size; note: potency is the fitted concentration of half-maximal effect)
[6] = molecular target: N-terminal Xaa-Pro-Lys N-methyltransferase 1 (Homo sapiens) (UniProt Q9BV86); experiment: Confirmatory qHTS for Inhibitors of N-terminal methyltransferase 1 (NTMT1): MTaseGlo Assay (AID 1645874; active = well fitted curve in the direction sought with a large enough effect; an effect the other way counts as inactive or inconclusive; note: nearly all actives have a fitted effect of over 65% in size; note: potency is the fitted concentration of half-maximal effect)
Outline: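 qHTS format: NTMT1 125 nM, SAM 100 uM, peptide SPKRIA 1 uM final; 15 min compound preincubation, 30 min reaction at room temperature. MTase-Glo luminescence.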

[7] = molecular target: Cytochrome P450 3A4 (Homo sapiens) (UniProt P08684); experiment: Cytochrome P450 family 3 subfamily A member 4 (CYP3A4) small molecule antagonists: luciferase qHTS assay (AID 1645841); note: nearly all actives have a fitted effect of over 45% in size
Outline: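 P450-Glo CYP3A4 enzyme with proluciferin substrate was preincubated with DMSO-dissolved compounds for 10 min at room temperature. NADPH regeneration solution started a 1 h reaction. Detection reagent stopped it, and luminescence was read after 20 min.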

Sequence of N-terminal Xaa-Pro-Lys N-methyltransferase 1 (Homo sapiens) (Q9BV86 whole entry, looked up): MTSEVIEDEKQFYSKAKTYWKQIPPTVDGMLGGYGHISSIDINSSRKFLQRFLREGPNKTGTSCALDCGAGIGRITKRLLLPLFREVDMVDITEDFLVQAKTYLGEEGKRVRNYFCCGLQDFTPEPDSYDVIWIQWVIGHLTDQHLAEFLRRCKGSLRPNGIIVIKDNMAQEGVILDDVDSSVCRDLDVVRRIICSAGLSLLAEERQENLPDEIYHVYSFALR
Sequence of Cytochrome P450 2C9 (Homo sapiens) (P11712 whole entry, looked up): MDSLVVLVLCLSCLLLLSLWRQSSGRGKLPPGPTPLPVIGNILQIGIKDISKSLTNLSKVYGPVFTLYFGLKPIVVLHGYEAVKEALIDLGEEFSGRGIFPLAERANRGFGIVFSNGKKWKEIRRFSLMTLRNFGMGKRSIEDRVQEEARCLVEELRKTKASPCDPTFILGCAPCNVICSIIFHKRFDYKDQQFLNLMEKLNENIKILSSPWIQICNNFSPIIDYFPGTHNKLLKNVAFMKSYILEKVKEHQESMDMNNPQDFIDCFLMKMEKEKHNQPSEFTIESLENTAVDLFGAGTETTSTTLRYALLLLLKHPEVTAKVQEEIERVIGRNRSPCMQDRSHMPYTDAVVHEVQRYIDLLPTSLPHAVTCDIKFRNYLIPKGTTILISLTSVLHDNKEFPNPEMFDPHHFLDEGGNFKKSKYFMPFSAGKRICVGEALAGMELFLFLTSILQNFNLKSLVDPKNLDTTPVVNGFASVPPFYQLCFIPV
Sequence of Cytochrome P450 2D6 (Homo sapiens) (P10635 whole entry, looked up): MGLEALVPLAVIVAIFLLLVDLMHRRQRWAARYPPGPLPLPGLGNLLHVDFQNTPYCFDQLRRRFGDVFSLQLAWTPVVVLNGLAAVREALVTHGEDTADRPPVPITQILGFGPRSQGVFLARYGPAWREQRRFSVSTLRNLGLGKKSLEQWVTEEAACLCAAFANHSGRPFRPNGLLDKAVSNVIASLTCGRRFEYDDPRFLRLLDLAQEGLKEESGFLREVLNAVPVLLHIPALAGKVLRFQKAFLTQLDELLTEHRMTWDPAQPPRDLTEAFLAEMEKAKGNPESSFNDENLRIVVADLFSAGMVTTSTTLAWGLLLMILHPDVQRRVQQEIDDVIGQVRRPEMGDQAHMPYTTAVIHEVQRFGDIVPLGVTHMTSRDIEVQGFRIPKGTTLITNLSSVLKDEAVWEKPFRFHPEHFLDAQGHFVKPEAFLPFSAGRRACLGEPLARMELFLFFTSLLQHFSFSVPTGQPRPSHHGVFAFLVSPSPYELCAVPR
Sequence of Cytochrome P450 3A4 (Homo sapiens) (P08684 whole entry, looked up): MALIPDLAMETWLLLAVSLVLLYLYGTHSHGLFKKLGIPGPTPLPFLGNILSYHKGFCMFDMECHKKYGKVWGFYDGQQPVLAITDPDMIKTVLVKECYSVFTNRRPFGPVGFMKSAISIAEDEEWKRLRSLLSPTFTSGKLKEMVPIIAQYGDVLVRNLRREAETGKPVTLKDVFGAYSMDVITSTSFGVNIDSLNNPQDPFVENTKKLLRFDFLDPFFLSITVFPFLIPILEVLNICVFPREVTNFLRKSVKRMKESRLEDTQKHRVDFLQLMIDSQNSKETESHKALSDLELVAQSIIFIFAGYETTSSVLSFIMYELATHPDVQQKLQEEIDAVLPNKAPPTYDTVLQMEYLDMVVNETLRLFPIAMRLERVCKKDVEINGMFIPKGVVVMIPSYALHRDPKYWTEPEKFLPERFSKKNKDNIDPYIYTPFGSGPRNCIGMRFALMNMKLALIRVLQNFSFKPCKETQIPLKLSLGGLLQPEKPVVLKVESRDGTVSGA

CN1[C@H]2CC[C@H]1CC(OC(=O)c1c[nH]c3ccccc13)C2 (some centres not stated)
Potency [1]: 12 µM (active)
Potency [2]: inactive

O=C(Nc1cccc2c(=O)cc(-c3nn[nH]n3)oc12)c1ccc(OCCCCc2ccccc2)cc1
outcome [3]: inactive
Potency [1]: 15.5 µM (active)
Potency [2]: 7.76 µM (active)
Potency [4]: inactive
Potency [5]: inactive

COc1cc(Nc2nc3ccccc3nc2NS(=O)(=O)c2ccc(NC(=O)c3ccc(C)c(OC)c3)cc2)cc(OC)c1
Potency [1]: inactive
Potency [2]: 7.56 µM (active)
Potency [4]: inactive

Cc1nc(C(=O)NCC(=O)O)c(O)c2ccc(Oc3ccccc3)cc12
Potency [1]: inactive
Potency [2]: inactive
Potency [4]: inactive

OC[C@H]1O[C@@H](OCCc2ccc(O)cc2)[C@H](O)[C@@H](O)[C@H]1O
outcome [3]: inactive
Potency [1]: inactive
Potency [2]: inactive

O=C(CCCN1CCN(c2ccc(F)cc2)CC1)NC1c2ccccc2CSc2ccccc21 (configuration not stated)
Potency [1]: 4.36 µM (active)
Potency [2]: 8.71 µM (active)

CCOC(=O)N1c2ccc(C(F)(F)F)cc2[C@@H](N(Cc2cc(C(F)(F)F)cc(C(F)(F)F)c2)C(=O)OC)C[C@H]1CC
Potency [1]: inactive
Potency [2]: inactive
Potency [4]: inactive

CCNC(=O)c1noc(-c2cc(C(C)C)c(O)cc2O)c1-c1ccc(CN2CCOCC2)cc1
Potency [1]: 1.34 µM (active)
Potency [2]: 2.39 µM (active)
Potency [6]: inactive
Potency [4]: 18.3 nM (active) and 11.8 nM (active)
Potency [5]: 18.3 nM (active) and 13.2 nM (active)

O[C@@H](COc1cccc2ncccc12)CN1CCN(C2c3ccccc3[C@@H]3[C@H](c4ccccc42)C3(F)F)CC1 (some centres not stated)
Potency [1]: 13.8 µM (active) and 10.7 µM (active)
Potency [2]: 10.7 µM (active)
Potency [4]: 15 µM (active)

CC1CCN(c2cc(N3CCN(C)CC3)ccc2NC(=O)c2cc(C#N)c[nH]2)CC1
Potency [1]: 1.2 µM (active)

C[C@@H](NC(=O)c1ncnc(N)c1Cl)c1ncc(C(=O)Nc2cc(C(F)(F)F)c(Cl)cn2)s1
Potency [1]: inactive

COC(=O)N1CCN(Cc2cccc(NC(=O)Nc3ccc(C)nc3)c2F)CC1
Potency [1]: inactive

C[C@@H]1C[C@H]2[C@@H]3CCC4=CC(=O)C=C[C@]4(C)[C@@]3(F)[C@@H](O)C[C@]2(C)[C@@]1(O)C(=O)CO
outcome [3]: inactive
Potency [5]: 0.0332 µM (active)

CC(C)(OCc1nn(Cc2ccccc2)c2ccccc12)C(=O)O
Potency [1]: inactive
outcome [7]: inactive
Potency [2]: inactive
Potency [4]: inactive

Cc1nc2c([nH]1)CCN(C(=O)c1ccc(NC(=O)c3ccccc3-c3ccccc3)cc1)c1ccccc1-2
Potency [1]: 4.77 µM (active)
Potency [2]: inactive

Fc1ccc(CNc2ncnc3ccc(F)cc23)cc1
Potency [1]: 16.9 µM (active)
Potency [2]: 8.49 µM (active)

COc1ccnc(CS(=O)c2nc3ccc(OC(F)F)cc3[nH]2)c1OC (configuration not stated)
outcome [3]: inactive
Potency [1]: 5.49 µM (active) and 16.9 µM (active)
Potency [2]: 27.5 µM (active) and 21.3 µM (active)
Potency [4]: 15 µM (active) and 18.6 µM (active)

COc1ccc(C=CC(=O)Nc2ccccc2C(=O)O)cc1OC
Potency [1]: inactive
Potency [2]: 16.9 µM (active)

CN(C)c1ccc(-c2nc3ncc(Cl)c(N4CCN(CC(=O)Nc5nccs5)CC4)c3[nH]2)cc1
Potency [1]: inactive
Potency [2]: 0.536 µM (active)

CCCCC[C@H](O)C=C[C@H]1[C@H](O)CC(=O)[C@H]1CC=CCCCC(=O)O
outcome [3]: inactive
Potency [1]: inactive
Potency [2]: inactive
Potency [4]: 0.417 µM (active)

Clc1ccc(COC(Cn2ccnc2)c2ccc(Cl)cc2Cl)c(Cl)c1 (configuration not stated)
Potency [1]: 1.07 µM (active)
Potency [2]: 0.19 µM (active)

c1ccc(-c2oc3ncnc(NC[C@@H]4CCCO4)c3c2-c2ccccc2)cc1
Potency [1]: 10.7 µM (active)
Potency [2]: 7.56 µM (active)
Potency [6]: 8.91 µM (active)
Potency [4]: inactive
Potency [5]: inactive and 18.3 µM (active)

O=C(c1ccc(F)c(F)c1Nc1ccc(I)cc1F)N1CC(O)([C@H]2CCCCN2)C1
Potency [1]: 3.01 µM (active)
Potency [2]: inactive

CC[C@H](C)C(=O)O[C@H]1C[C@H](O)C=C2C=C[C@H](C)[C@H](CC[C@@H](O)C[C@@H](O)CC(=O)O)[C@H]21
Potency [1]: inactive
outcome [7]: inactive
Potency [2]: inactive
Potency [4]: inactive
Potency [5]: inactive

C[C@@H]1CCO[C@H]2Cn3cc(C(=O)NCc4ccc(F)cc4F)c(=O)c(O)c3C(=O)N12
Potency [1]: inactive
Potency [2]: inactive
Potency [4]: 20.5 µM (active)

Cc1cc(-c2ncc(CC(=O)Nc3ccc(-c4cnccn4)cn3)cc2C)ccn1
Potency [1]: inactive
Potency [2]: inactive
Potency [6]: inactive

CCc1cc(-c2n[nH]c(C)c2-c2ccc3c(c2)OCCO3)c(O)cc1O
Potency [1]: 4.25 µM (active)
Potency [2]: 0.756 µM (active)
Potency [4]: 8.33 µM (active)

C[C@H](c1ccc(F)cc1CCCC(=O)O)N(c1cc(F)ccc1F)S(=O)(=O)c1ccc(Cl)cc1
Potency [1]: 16.9 µM (active)
Potency [2]: 8.49 µM (active)

c1ccc(CNc2nc(N3CCOc4ccccc43)nc3c2CCCC3)cc1
Potency [1]: 3.01 µM (active)
Potency [2]: 1.9 µM (active)

CCN1CCC(n2cc(CNc3cc(Cl)c4ncc(C#N)c(Nc5ccc(F)c(Cl)c5)c4c3)nn2)CC1
Potency [1]: 12 µM (active)
Potency [2]: 7.56 µM (active)
Potency [6]: 10 µM (active)
Potency [4]: 23.5 µM (active)
Potency [5]: 18.6 µM (active)

CC[C@H](CC#N)OC(=O)N[C@@H](C)c1cccc(NC(=O)Nc2ccc(-c3cnco3)c(OC)c2)c1
Potency [1]: 0.338 µM (active)
Potency [2]: 0.0756 µM (active)
Potency [4]: 129 nM (active) and 166 nM (active)

O=C(Nc1cccc(C(F)(F)F)c1)Nc1cc(S(=O)(=O)NC2CC2)ccc1-c1ccsc1
Potency [1]: 5.35 µM (active)
Potency [2]: 3.38 µM (active)
Potency [4]: 23.5 µM (active)

Cc1ccc2c(c1)c1c(n2CCc2ccc(C)nc2)CCN(C)C1
Potency [1]: 8.49 µM (active)
Potency [2]: 10.7 µM (active)
Potency [4]: 14.5 µM (active)

COc1cc2ncnc(Nc3cc(Br)c(O)c(Br)c3)c2cc1OC
Potency [1]: inactive

CCNC(=O)Nc1ccc(Oc2ncnc(N)c2C=NOC)cc1Cl
Potency [1]: inactive
Potency [2]: inactive

NS(=O)(=O)c1cc(Cl)c(Cl)c(S(N)(=O)=O)c1
Potency [1]: inactive
Potency [2]: inactive
Potency [4]: inactive
Potency [5]: inactive

CC(C)C[C@@H](C(=O)N[C@H](C(=O)OC1CCCC1)c1ccccc1)[C@H](O)C(=O)NO
Potency [1]: inactive
Potency [2]: 5.35 µM (active)
Potency [4]: 14.8 µM (active)
Potency [5]: 14.8 µM (active)

Cc1cnc(-c2cc(N3CCN(C(=O)CCS(C)(=O)=O)CC3)ncc2Cl)c(C)c1
Potency [1]: inactive
Potency [2]: 21.3 µM (active)
Potency [4]: inactive
Potency [5]: inactive

O=C(Nc1ccc(OC(F)(F)F)cc1)c1sccc1NCc1ccnc2ccccc12
Potency [1]: 16.9 µM (active)
Potency [2]: 7.56 µM (active)
Potency [4]: 16.6 µM (active) and 14.6 µM (active)
Potency [5]: 18.6 µM (active)

Cc1cccc2c1CC[C@H](CN1CCC(c3c(Cl)cccc3Cl)CC1)C[C@@H]2O
Potency [1]: 2.13 µM (active)
Potency [2]: 9.52 µM (active)
Potency [4]: 10.3 µM (active)
Potency [5]: 7.28 µM (active)

O=S(=O)(O)c1ccc2cc(N=Nc3cc(S(=O)(=O)O)c4cccnc4c3O)ccc2c1
Potency [1]: inactive
Potency [2]: inactive
Potency [4]: inactive
Potency [5]: inactive

C[C@@]1(c2cc(-c3cncnc3)c(F)cc2F)CCSC(N)=N1
Potency [1]: 6.74 µM (active)
Potency [2]: 16.9 µM (active)
Potency [4]: inactive
Potency [5]: inactive

COc1ccc(-c2cc3nccn3c(Nc3ncccc3C(N)=O)n2)cc1OC
Potency [1]: inactive
Potency [2]: 5.35 µM (active)
Potency [4]: 0.649 µM (active)
Potency [5]: 0.728 µM (active)

Clc1ccc(C2(c3ccc(-c4cn[nH]c4)cc3)CCNCC2)cc1
Potency [1]: 3.38 µM (active)
Potency [2]: 1.2 µM (active)
Potency [4]: 3.65 µM (active) and 3.72 µM (active)
Potency [5]: 1.83 µM (active) and 2.35 µM (active)

CSc1cccc(Nc2ncc3cc(-c4c(Cl)cccc4Cl)c(=O)n(C)c3n2)c1
Potency [1]: inactive
Potency [2]: 4.25 µM (active)
Potency [4]: 2.06 µM (active)
Potency [5]: 2.06 µM (active)

NS(=O)(=O)c1ccc(Nc2nc(OCC3CCCCC3)c3[nH]cnc3n2)cc1
Potency [1]: 19 µM (active)
Potency [2]: 26.8 µM (active)
Potency [4]: 13.2 µM (active)
Potency [5]: 13.2 µM (active)

Cc1cn([C@@H]2C[C@@H](O)[C@H](CO)O2)c(=O)[nH]c1=O
Potency [1]: inactive
Potency [2]: inactive
Potency [4]: inactive
Potency [5]: inactive

Cc1cnc(Nc2cccc(CN3CCOCC3)c2)nc1Nc1cccc(S(=O)(=O)NC(C)(C)C)c1
Potency [1]: 15.1 µM (active)
Potency [2]: 5.35 µM (active)
Potency [4]: 0.515 µM (active)

CC(C)(O)CC(=O)NCCn1ccc2ncnc(Nc3ccc(Oc4cccc(C(F)(F)F)c4)c(Cl)c3)c21
Potency [1]: 12 µM (active)
Potency [2]: 5.35 µM (active)
Potency [4]: 20.5 µM (active) and 11.8 µM (active)
Potency [5]: 20.5 µM (active) and 13.2 µM (active)

Cn1c(=O)c(-c2c(Cl)cccc2Cl)cc2cnc(Nc3cccc(C(=O)O)c3)nc21
Potency [1]: inactive
Potency [2]: inactive
Potency [4]: inactive
Potency [5]: inactive

Cn1cnc(-c2cc3nccc(Oc4ccc(NC(=S)NC(=O)Cc5ccccc5)cc4F)c3s2)c1
Potency [1]: inactive
Potency [2]: 1.9 µM (active)
Potency [4]: 5.15 µM (active) and 2.95 µM (active)
Potency [5]: 5.78 µM (active) and 3.32 µM (active)

C[C@@H](N)c1ccc(C(=O)Nc2ccnc3[nH]ccc23)cc1
Potency [1]: inactive
Potency [2]: inactive
Potency [4]: 9.34 µM (active)
Potency [5]: 4.17 µM (active)

O=c1[nH]nc(OCCCc2ccc(Cl)cc2)c(NCc2cccnc2)c1Br
Potency [1]: 10.7 µM (active)
Potency [2]: 1.51 µM (active)
Potency [4]: 8.17 µM (active)
Potency [5]: 9.16 µM (active)

Cc1cc(C(C)Nc2ccccc2)c2nc(N3CCOCC3)cc(=O)n2c1 (configuration not stated)
Potency [1]: inactive
Potency [2]: 1.07 µM (active)
Potency [4]: 2.3 µM (active) and 2.63 µM (active)
Potency [5]: 2.3 µM (active) and 2.63 µM (active)

CN1CCC(COc2cnc(-c3cccc(Cn4nc(-c5cccc(C#N)c5)ccc4=O)c3)nc2)CC1
Potency [1]: inactive
Potency [2]: 16.9 µM (active)
Potency [4]: 11.8 µM (active) and 16.3 µM (active)
Potency [5]: 10.5 µM (active) and 16.3 µM (active)
